About 79,000 compounds went through this panel and 15% of them were active in at least one assay; those are over-represented in the sample as a whole. No stated cut-off is given here; in the data, active means growth inhibition above about 70%; inactive means the rest. Where a SMILES comes first, the peptide text is derived from it. [ ]: non-standard residue; d: D form. The star is where a group is joined. NMeAc5c = CNC1(C(=O)O)CCCC1; Boc = CC(C)(C)OC(=O)*; OBn = c1ccc(CO*)cc1
How the values were obtained:
[1] = NCI Yeast Anticancer Drug Screen. Data for the rad50 strain (AID 155);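 further: 0% = growth of vehicle-only cultures of the same strain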; conditions: S. cerevisiae rad50 strain growth inhibition; at 50.0 µM; active compounds read high
Procedure, shortened: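 Cells are treated with compound, grown, and their growth is then scored against vehicle-only cultures of the same repair-deficient yeast strain.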

[2] = NCI Yeast Anticancer Drug Screen. Data for the mec2-1 strain (AID 157); conditions: S. cerevisiae mec2-1 strain, at 50.0 µM, active compounds read high
Procedure, shortened: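 Growth inhibition is read against vehicle-treated controls after compound exposure of the mec2-1 yeast strain, which is defective in DNA damage repair or cell cycle control.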

[3] = NCI Yeast Anticancer Drug Screen. Data for the sgs1 mgt1 strain (AID 161);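 further: 0% = growth of cultures given vehicle only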; conditions: S. cerevisiae sgs1 mgt1 strain, at 50.0 µM, active compounds read high
Procedure, shortened: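 Percent growth inhibition was derived by comparing compound-exposed mutant yeast with vehicle-exposed cultures. The strain carries alterations in DNA damage repair.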

[4] = NCI Yeast Anticancer Drug Screen. Data for the cln2 rad14 strain (AID 165);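 further: 0% = growth equal to vehicle treated cultures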; conditions: S. cerevisiae cln2 rad14 strain, at 50.0 µM, active compounds read high
Procedure, shortened: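 Growth inhibition, relative to vehicle-treated controls, is the read-out. The test organism is a yeast strain with defined genetic alterations, cln2 rad14.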

[5] = NCI Yeast Anticancer Drug Screen. Data for the bub3 strain (AID 167); conditions: S. cerevisiae bub3 mutant strain, at 50.0 µM, active compounds read high
Procedure, shortened: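 Part of a panel of yeast mutants defective in DNA damage repair or cell cycle regulation. Each strain is grown with compound, and inhibition is calculated relative to solvent-treated cultures.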

[6] = NCI Yeast Anticancer Drug Screen. Data for the mlh1 rad18 strain (AID 175); conditions: S. cerevisiae mlh1 rad18 strain growth inhibition; at 50.0 µM; active compounds read high
Procedure, shortened: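 Cells of a genetically altered yeast strain, deficient in DNA damage repair, were treated with compound. Their growth was then compared with that of vehicle-treated cultures to give inhibition.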

Measured: growth inhibition

O=[N+]([O-])c1ccc(Cl)cc1N/N=C/c1ccnc2ccccc12
inactive: [1] -53.4% | [2] -56.1% | [3] -28.6% | [4] -15.1% | [5] -17.4% | [6] -54.9%

O=C(NC(C(=O)O)c1ccccc1)c1ccc([N+](=O)[O-])cc1 (stereo unspecified)
inactive: [1] 8.2% | [2] 10.1% | [3] 13.4% | [4] -0.6% | [5] 31.6% | [6] 11.6%

CC(=O)NCCCOc1ccc(N)cc1
inactive: [1] -3.7% | [2] 4.05% | [3] -0.4% | [4] -27.1% | [5] -2.3% | [6] -11.9%

c1csc(CNc2cccc3ccccc23)c1
inactive: [1] 54.5% | [2] 25% | [3] 31.6% | [4] -22.1% | [5] 13.6% | [6] 28%

O=C1CCC2(c3ccc(Cl)cc3)SCCN12 (stereo unspecified)
inactive: [1] 5.8% | [2] -20.5% | [3] -6.85% | [4] 2.75% | [5] 31.8% | [6] -0.15%

O=C(CC(=O)c1cccc([N+](=O)[O-])c1)C(=O)Nc1ccccc1
inactive: [1] -30.5% | [2] -28.8% | [3] 14.7% | [4] 11.1% | [5] -8.05% | [6] -5.55%

COC(=O)CC(C)N(c1ccc(OC)cc1)S(=O)(=O)c1ccc(C)cc1 (stereo unspecified)
inactive: [1] 18.4% | [2] 4.05% | [3] 14.3% | [4] -46% | [5] 17.6% | [6] 10.3%

N#CC(CC(=O)c1ccccc1)c1ccccc1 (stereo unspecified)
inactive: [1] -10.3% | [2] 4.95% | [3] -18.9% | [4] -28.9% | [5] -14.3% | [6] -7.05%

Clc1ccc(-c2nc(CSc3ccccn3)cs2)cc1
inactive: [1] 13.7% | [2] -12.4% | [3] 49.5% | [4] -22.2% | [5] 28.9% | [6] -6.8%

BrCCCC1CCCCC1
inactive: [1] -23.6% | [2] -41.7% | [3] -13.2% | [4] 2.1% | [5] -14.6% | [6] -14.7%

CC1(c2ccccc2)CC(c2cccc([N+](=O)[O-])c2)=NO1 (stereo unspecified)
inactive: [1] 27.4% | [2] 15.9% | [3] 36.9% | [4] 34.9% | [5] 28.6% | [6] 23.4%

CN(C(=O)C(Cc1ccccc1)NC(=O)OC(C)(C)C)C1(C(=O)NC(Cc2ccccc2)C(=O)OCc2ccccc2)CCCC1 (stereo not drawn) (Boc-Phe-[NMeAc5c]-Phe-OBn; configuration not given here)
inactive: [1] -3.35% | [2] 15.6% | [3] -4.5% | [4] 11.8% | [5] 8.6% | [6] 13.6%

C=C1C(=O)OC2/C=C(\C)CC(O)/C=C(/C)CC(OC(=O)C(O)(CO)C(C)S)C12 (stereo unspecified)
inactive: [1] -14% | [2] 6.55% | [3] -22.4% | [4] 3% | [5] -3.8% | [6] -22.7%

COC(=O)[C@@H]1CON(Cc2ccccc2)C1CC1(C)OCCO1 (stereo partly specified)
inactive: [1] 0.85% | [2] -7.3% | [3] 23.8% | [4] 0.6% | [5] 7.35% | [6] 8.45%

CCCCN(Cc1ccccc1)C(=O)Nc1ccccc1
inactive: [1] 4.5% | [2] 30.1% | [3] 33.1% | [4] -8.1% | [5] 39% | [6] 1.2%

CSC1=Nc2ccccc2N(C)c2c1c(-c1ccccc1)nn2C
inactive: [1] 34.8% | [2] 32.1% | [3] 28.8% | [4] 28.6% | [5] 43% | [6] 21.6%

CC12C(=O)NC(c3ccccc3)(c3ccccc31)C1C(=O)N(C(N)=O)C(=O)C12 (stereo unspecified)
inactive: [1] 13.9% | [2] 7.35% | [3] 25.6% | [4] -3.05% | [5] -15.2% | [6] 4.4%

CCC(CCC#N)(CCC#N)C(=O)c1ccc(C)s1
inactive: [1] 1.5% | [2] -4.3% | [3] 1.3% | [4] -19.8% | [5] 0.1% | [6] 2.45%

COc1cc(C=O)ccc1OC(=O)Nc1cc(Cl)ccc1C
inactive: [1] 6.6% | [2] 6.7% | [3] 10.8% | [4] 5.75% | [5] 13.2% | [6] 8.85%

O=C1CSC2=NC3=C(CSC/C3=C\c3ccccc3)C(c3ccccc3)N12 (stereo unspecified)
inactive: [1] 14.4% | [2] 11.5% | [3] 21.2% | [4] 35.8% | [5] 21% | [6] -25.6%

COc1ccc(/C=C2\N=C(c3ccccc3)OC2=O)c(OC)c1C
inactive: [1] -6.1% | [2] -4.9% | [3] -1.65% | [4] -60.4% | [5] 1.9% | [6] -9.95%

CC1(C)OC2OC(CI)C3OC(C)(C)OC3C2O1 (stereo unspecified)
inactive: [1] 5.7% | [2] 2.8% | [3] -1.75% | [4] 34.5% | [5] 12.6% | [6] -1.45%

Cc1cc(C)c2c(=O)c3c(oc2c1)O[C@@](C)(CO)C[C@@H]3c1ccccc1
inactive: [1] 1.15% | [2] 11.2% | [3] 2.3% | [4] 6.05% | [5] 12% | [6] 5.2%

C1C2CC3(CO3)C1C1OC21 (stereo unspecified)
inactive: [1] -39.4% | [2] -13.8% | [3] -26.1% | [4] 3.85% | [5] -22.2% | [6] -10.8%

CCOC(=O)C(C#N)(Cc1c(-c2ccccc2)[nH]c2ccccc12)NC(C)=O (stereo unspecified)
inactive: [1] -4.25% | [2] 0.75% | [3] 4.85% | [4] -14.6% | [5] 7.9% | [6] 6.15%

O=c1ccc2cc(Br)ccc2o1
inactive: [1] 6.65% | [2] 16.7% | [3] 16.6% | [4] -16.4% | [5] 10.7% | [6] 4.35%

COc1c2c(cc3c1-c1c(cc4c(c1OC)OCO4)CC(C)C(C)C3)OCO2 (stereo unspecified)
inactive: [1] 12.4% | [2] 24.4% | [3] 21% | [4] 15.2% | [5] 40.1% | [6] 29.6%

CC12CCC(=O)OC1(C)OC(=O)CC2 (stereo unspecified)
inactive: [1] 10.4% | [2] 17.1% | [3] 2.85% | [4] -5.75% | [5] 7.7% | [6] -7.7%

Nc1ncnc(N)c1NC(=O)c1ccc(SCc2ccccc2)cc1
inactive: [1] -7.15% | [2] 20.9% | [3] 27.5% | [4] -21.2% | [5] 22.5% | [6] 22.2%

O=c1[nH]c(=O)n(C2CC(O)C(CO)O2)cc1/C=C/Br (stereo unspecified)
inactive: [1] -17.9% | [2] -9.25% | [3] -8.95% | [4] -5.4% | [5] 7.35% | [6] -18.1%

Nc1nnc(/C=C/c2ccc(Cl)cc2)o1
inactive: [1] -26.5% | [2] -8.15% | [3] -14.9% | [4] 2.9% | [5] -18.6% | [6] -11.3%

Cc1nnc2cc1CCCCCCCCC2
inactive: [1] 11.8% | [2] 6.25% | [3] 4.8% | [4] 5.2% | [5] -10.8% | [6] 4.9%

CCCCCCCCCCCC(=O)Nc1ccc(N(C)C(C)=O)cc1
inactive: [1] -14.4% | [2] -3.95% | [3] -9.1% | [4] -1.35% | [5] 7.2% | [6] -10.1%

CC(=O)C1CC=C(C)CC1 (stereo unspecified)
inactive: [1] -6.8% | [2] -9.55% | [3] 15.8% | [4] 14.6% | [5] -2.85% | [6] 2.6%

Nc1ccncc1CCc1ccccc1
inactive: [1] 5.5% | [2] -16.2% | [3] -2.05% | [4] 12.8% | [5] -18% | [6] 3.1%

OC1CCCN(CCNN2CCCC2)C1 (stereo unspecified)
inactive: [1] 17.9% | [2] 9.65% | [3] 15.4% | [4] 31.1% | [5] 2.35% | [6] 15.3%

COC(=O)/C(C#N)=C1\CCC(O)N1C (stereo unspecified)
inactive: [1] 11.9% | [2] -10.8% | [3] 5.8% | [4] 6.2% | [5] 3% | [6] 9.6%

O=C1NC(=O)C2(CCN(Cc3ccccc3)CC2)N1c1ccccc1
inactive: [1] 8.95% | [2] 0.1% | [3] -5.1% | [4] 6% | [5] 13.3% | [6] 3.15%

CCC1CN2CCc3cc(OC)c(OC)cc3C2CC1(O)C#N (stereo unspecified)
inactive: [1] 9.9% | [2] 18.9% | [3] -5.9% | [4] 0.6% | [5] 12.8% | [6] 39%

c1ccc(C2SCc3nc4cc5ccccc5cc4n32)cc1 (stereo unspecified)
inactive: [1] -21.6% | [2] 6.4% | [3] 17.1% | [4] 12% | [5] -17% | [6] 16.8%

COC(=O)/C=C\n1c(C)cc(=O)[nH]c1=O
inactive: [1] 2.9% | [2] 0.35% | [3] -5.5% | [4] -4.75% | [5] -2.8% | [6] -45.5%

Source: PubChem BioAssay (NCI)
